# Sampled rows, rich in hits. Any-hit rate of the full collection: about 10%.
# NIH3T3 tox = Cytotoxic Profiling in NIH 3T3 Cell Line of Diverse Libraries Using Quantitative High-Throughput Screening | 94,000 tested, 4.3% active | Potency, µM (highest dose often 96.7 µM), inactives show at the top dose activity change, negative = cytotoxicity, hits mostly inhibitors | AID 1345082, 2018 | NIH 3T3 viability, CellTiter-Glo ATP luminescence, 48-72 h; further: on the % scale 0 is the no-effect control and ±100 the full control effect; nearly all actives have a fitted effect of over 55% in size
#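 NIH 3T3 cells at 400 cells/well received 23 nL of compound by pintool and were incubated 48 or 72 h at 37 °C. Viability was read as ATP-coupled CellTiter-Glo luminescence.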
# GPT2 inh = Primary qHTS assay for inhibitors of Glutamate pyruvate transaminase 2 (GPT2). Alanine aminotransferase 2 (Homo sapiens), Q8TD30. Recombinant GPT2, coupled pyruvate oxidase/HRP Amplex Red fluorescence. Potency, µM (top dose mostly 57.7 µM), without a hit: at the highest dose activity change, negative = inhibition, most hits filed as inhibitors. 100,000 tested, 0.25% active. AID 1671188, 2021; further: on the % scale 0 is the no-effect control and ±100 the full control effect; nearly all actives have a fitted effect of over 60% in size
# Target sequence (Q8TD30 whole entry, looked up): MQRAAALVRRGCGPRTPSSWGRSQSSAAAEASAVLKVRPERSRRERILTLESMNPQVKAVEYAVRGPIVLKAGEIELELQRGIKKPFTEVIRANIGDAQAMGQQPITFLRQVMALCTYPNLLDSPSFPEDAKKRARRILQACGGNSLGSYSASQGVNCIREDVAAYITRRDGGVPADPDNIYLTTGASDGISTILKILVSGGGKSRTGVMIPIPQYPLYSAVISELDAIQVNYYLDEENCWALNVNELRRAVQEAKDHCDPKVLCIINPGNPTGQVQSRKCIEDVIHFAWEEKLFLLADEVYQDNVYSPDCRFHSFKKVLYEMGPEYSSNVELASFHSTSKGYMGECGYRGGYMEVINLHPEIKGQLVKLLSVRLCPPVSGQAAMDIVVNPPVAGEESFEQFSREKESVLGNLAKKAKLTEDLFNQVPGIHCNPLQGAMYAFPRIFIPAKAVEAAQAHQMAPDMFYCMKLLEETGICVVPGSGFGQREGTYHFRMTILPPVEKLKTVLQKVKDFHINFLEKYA
#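 Fluorescence read-out: pyruvate from GPT2 turnover coupled to pyruvate oxidase, HRP and Amplex Red (0.2mM ThPP, 0.2U/mL PO and HRP, 50uM Amplex final). Substrates 250uM a-KG, 2mM L-alanine; enzyme 10ng/uL; 30 min RT.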
# FLuc inh-1 = Firefly luciferase inhibition profiling of diverse chemical library using quantitative high-throughput screening | Luciferin 4-monooxygenase (Photinus pyralis), P08659 | purified P. pyralis luciferase, luminescence, biochemical | Potency, µM (doses to about 115 µM), hits mostly inhibitors | 76,000 tested, 2.5% active; further: on the % scale 0 is the no-effect control and ±100 the full control effect; nearly all actives have a fitted effect of over 65% in size
#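 FLuc 10nM, D-luciferin 10uM, ATP 10uM, Mg acetate 10mM, Tris acetate pH 7.5, Tween/BSA; cpd qHTS; enzyme added last; CCD luminescence.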
# hNpr1 antagonist = Natriuretic polypeptide receptor (hNpr1) antagonism - Primary qHTS. HEK293 hNpr1 GloSensor cGMP, ANP-stimulated luminescence. Potency, µM (top dose mostly 46.3 µM), for inactives: at the highest dose activity change, negative = inhibition, most hits filed as inhibitors. 76,000 tested, 1.6% active. AID 1347048, 2019; calls by dose curve; further: on the % scale 0 is the no-effect control and ±100 the full control effect; nearly all actives have a fitted effect of over 60% in size
#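 HEK293 cells stably expressing human Npr1 and cGMP GloSensor pGS-40F, loaded 2 h with 2% GloSensor reagent, given compound 30 min at room temperature. Luminescence read before and 20 min after 0.1 nM hNppA.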
# HEK cytotox = Cytotoxic Profiling in HEK 293 Cell Line of Diverse Libraries Using Quantitative High-Throughput Screening. 94,000 tested, 6.6% active. AID 1345083, 2018. Potency, µM (doses to about 115 µM), without a hit: at the top dose activity change, negative = cytotoxicity, usual class: inhibitors. HEK 293 viability, ATP luminescence (CellTiter-Glo), 48-72 h; further: on the % scale 0 is the no-effect control and ±100 the full control effect; nearly all actives have a fitted effect of over 60% in size
#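 Luminescence from cellular ATP, measured with CellTiter-Glo, indicates HEK 293 viability. Cells plated at 250 cells/well are treated with compound for 48 or 72 hr at 37 degree Celsius before reagent addition.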
# FLuc SDR -ATP = Firefly luciferase (FLuc-C-HiBiT) SDR gain of signal screen - without ATP; Purified FLuc-C-HiBiT, Nano-Glo HiBiT luminescence, no ATP; shares compounds with FLuc inh-1; AID 1963318, 2024; 1,300 tested, 7.8% active; Potency, µM (highest dose often 32.7 µM), without a hit: at the highest dose activation (signal gain), most hits filed as activators; further: nearly all actives have a fitted effect of over 55% in size
# FLuc SDR ATP = Firefly luciferase (FLuc-C-HiBiT) SDR gain of signal screen - plus ATP. shares compounds with FLuc inh-1. 1,300 tested, 8.7% active. Potency, µM (highest dose often 32.7 µM), for the others: at the highest dose activation (gain of signal), actives largely listed as activators. AID 1963319, 2024. purified FLuc-C-HiBiT + ATP, HiBiT complementation luminescence;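 further: signal reports ligand binding via conformational change of the enzyme rather than luciferase catalysis; % of control where 0% means no effect; nearly all actives have a fitted effect of over 55% in size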
# FLuc inh-2 = Firefly luciferase (FLuc-C-HiBiT) enzymatic inhibition screen - Functional assay. shares compounds with FLuc inh-1. purified FLuc-C-HiBiT enzyme, luciferin luminescence. Potency, µM (titrated, usually from 32.7 µM), for inactives: at the top dose activity change, negative = inhibition, most hits filed as inhibitors. 1,300 tested, 42% active; further: on the % scale 0 is the no-effect control and ±100 the full control effect; nearly all actives have a fitted effect of over 70% in size
# Npr1 antag conf = Natriuretic polypeptide receptor (hNpr1) antagonism - Confirmation; shares compounds with hNpr1 antagonist; HEK293 hNpr1 cGMP GloSensor luminescence, ANP-stimulated; Potency, µM (doses to about 57.6 µM), for the others: at the top dose activity change, negative = inhibition, most hits filed as inhibitors; 1,400 tested, 76% active; calls by dose curve; further: nearly all actives have a fitted effect of over 70% in size
# NPR2 antag = Natriuretic polypeptide receptor (hNpr2) antagonism - Subtype selectivity assay; shares compounds with hNpr1 antagonist; HEK293 hNpr2 GloSensor cGMP luminescence, CNP-stimulated; Potency, µM (series often up to 57.6 µM), for inactives: at the top dose activity change, negative = inhibition, most hits filed as inhibitors; 1,400 tested, 67% active; calls by dose curve; further: nearly all actives have a fitted effect of over 70% in size
# FLuc inh counter = Natriuretic polypeptide receptor (hNpr1) antagonism - Confirmation firefly luciferase (FLuc) inhibition counterscreen. Potency, µM (titrated, usually from 57.6 µM), inactives show at the highest dose activity change, negative = inhibition, hits mostly inhibitors. purified FLuc enzyme, luminescence, Km substrate. shares compounds with hNpr1 antagonist. 1,400 tested, 0.7% active; further: series mostly up to about 58 µM; 0% is about no effect
# GloSensor ctrl = Natriuretic polypeptide receptor (hNpr1) antagonism - Counterscreen GloSensor control cell line. shares compounds with hNpr1 antagonist. HEK293 GloSensor cGMP, SNP-stimulated, luminescence. Potency, µM (series often up to 57.6 µM), for inactives: at the highest dose activity change, negative = inhibition, actives largely listed as inhibitors. 1,400 tested, 69% active. AID 1347051, 2019; calls by dose curve; further: on the % scale 0 is the no-effect control and ±100 the full control effect; nearly all actives have a fitted effect of over 70% in size
# Starred values were filed as active, the others as inactive; i = inactive; ? = inconclusive; . = no result given; [ ] = another dose, or the depositor's remark. Unless noted, the call rests on the fitted dose curve; in most records, active means well fitted curve in the direction sought with a large enough effect; inconclusive means small, poorly fitted or top-dose-only effect, or another doubt; inactive means no such curve, though single readings can be large; an effect the other way counts as inactive or inconclusive. Potency means the concentration at half of the fitted maximal effect.
SMILES,NIH3T3 tox,GPT2 inh,FLuc inh-1,hNpr1 antagonist,HEK cytotox,FLuc SDR -ATP,FLuc SDR ATP,FLuc inh-2,others
COc1cccc(Nc2ncc(-c3ccc(OC)nc3)c3c2OCC3)c1,?,4%[88.5 µM],5.6µM*,-29%[70.6 µM],?,14%[49.3 µM],10%[49.3 µM],?,
COc1ccc(C(=O)N2CCCN(c3cc(-c4ccc(Cl)cc4)[nH]n3)CC2)cc1F,25µM*,?,i,?,?,.,.,.,Npr1 antag conf=24µM*;NPR2 antag=22µM*;FLuc inh counter=3%;GloSensor ctrl=24µM*
Cc1noc(-c2cn(C3CCN(C(=O)c4ccc5[nH]ccc5c4)CC3)nn2)n1,-24%,i,i,0%,-2%,.,.,.,
COc1cc(-c2nc3ccccc3s2)ccc1O,.,.,.,.,.,24%,17%,11µM*,
CCc1n[nH]c(CC2CCN(C(=O)Nc3ccc4c(c3)OCCO4)CC2)n1,i,i,7.9µM*,-28%,3%,21%,16%,?,
NC(=O)COC(=O)c1ccccc1-c1nc2ccccc2s1,.,.,.,.,.,12%,8%,-5%,
Cc1cc(CNc2ccc(-c3nc(CCCc4ccccc4)no3)cn2)no1,-30%,?,?,?,?,.,.,.,
COCCN1C(=O)CCc2cc(NC(=O)c3ccccc3C)ccc21,-13%,-8%,i,0%,-9%,.,.,.,
COc1ccc(NC(=O)[C@@H]2C[C@@H](c3cccc(C(F)(F)F)c3)N(C)C2)cc1,?,-2%[88.5 µM],i,-29%[70.6 µM],?,.,.,.,
COc1ccc2cc(C3CN(C(=O)c4cccc(CO)c4)CCO3)ccc2c1 (stereo not given),?,-8%,0.56µM*,10µM*,28µM*,?,?,2.5µM*,
CCCn1cc(S(=O)(=O)N[C@H](CC)C2CC(O)C2)cn1 (stereo not given in full),-2%,i[11.5 µM],i,4%,-7%,.,.,.,
O=C(c1nnn2cc(-c3ccccc3)[nH]c(=O)c12)N1CCCCCC1,-8%,i,i,9%,9%,.,.,.,
O=C(Cn1nc2c(cc1=O)CCCC2)Nc1cccc2[nH]ccc12,i,-18%,i,4%,9%,.,.,.,
COc1ccc(-c2cn3nc(SCC(=O)Nc4ccccc4F)ccc3n2)cc1,.,.,.,.,.,?,17%,?,
O=C(NCc1ccccc1Cl)c1nc2sccn2c1-c1ccc(F)cc1,-31%,i,.,.,-9%,.,.,.,
COCCN1CCOc2nc(-c3cc4ccccc4o3)ncc2C1=O,?,-7%[88.5 µM],i,13µM*,?,.,.,.,Npr1 antag conf=9.9µM*;NPR2 antag=9.9µM*;FLuc inh counter=0.5µM*;GloSensor ctrl=7.9µM*
COc1ccc(CN2CCC(N3Cc4cnc(C)n4C3=O)CC2)cc1,-18%[138 µM],-3%[88.5 µM],i,0%[70.6 µM],?,.,.,.,
O=C(c1ccc2[nH]ccc2c1)N1CCCN(c2cc(-c3ccc(Br)cc3)[nH]n2)CC1,32µM*,?,i,4.5µM*,22µM*,.,.,.,Npr1 antag conf=24µM*;NPR2 antag=24µM*;FLuc inh counter=-13%;GloSensor ctrl=19µM*
CCc1noc(-c2cn(C3CCCN(C(=O)COc4ccccc4)C3)nn2)n1 (stereo not given),-17%,i,i,-1%,3%,.,.,.,
CSCc1nc(-c2ccncc2)nn1Cc1ccc2c(c1)OCO2,?,-13%,4.5µM*,11µM*,?,10%,19%,-13%,
CNC(=O)CCn1ncc2cc(OCc3ccccc3-c3cccc(NC(C)=O)c3)ccc21,?,?,8.9µM*,-19%,?,27%,?,3.1µM*,
CCCS(=O)(=O)N1CCC(Oc2ccc(-c3noc(-c4ccccc4)n3)cc2)C1 (stereo not given),?,i,?,-15%,?,.,.,.,
CC1(C(=O)NCC2CC2)CCCc2cnc(NCc3ccccc3)nc21 (stereo not given),?,-16%[88.5 µM],i,-24%[70.6 µM],?,.,.,.,
Cc1cccc(O[C@H]2COCCN(Cc3ccccn3)C2)n1,-10%[138 µM],i,i,-1%[70.6 µM],-8%[172 µM],.,.,.,
COc1ccc(NC(=O)C2CCN(c3cc(C(F)(F)F)ncn3)CC2)cc1Cl,?,i,i,?,?,.,.,.,
CC(=O)Nc1ccc(S(=O)(=O)N[C@H]2C[C@@H](c3nc(C)no3)N(C)C2)cc1,4%[174 µM],1%[88.5 µM],i,-1%[70.6 µM],-3%[172 µM],.,.,.,

# Screening data deposited in PubChem by National Center for Advancing Translational Sciences (NCATS).
